The source made the active and inactive calls. Unless noted, the rule behind the calls is not given here.
Columns and labels:
[1] = HepG2 liver cancer cell viability effects, profiling panel, resazurin fluorescence, 24 h, PK04 Diversity Set (AID 1172); details: higher = more signal
[2] = basal S. cerevisiae growth modulation, no modifier, primary screen, OD600, strain BY4716, 24 h, basal condition (AID 1173); details: OD600, 24 h, higher = more signal, called active from +8 up or from −8 down
[3] = MM1S myeloma cell viability, profiling panel, resazurin fluorescence, basal, 24 h, PK04 Diversity Set (AID 1174); details: higher = more signal, called active from +8 up or from −8 down;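 note: MM1S multiple myeloma cell line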
[4] = target: Dihydroorotate dehydrogenase (quinone), mitochondrial (Plasmodium falciparum (isolate 3D7)) (UniProt Q08210); assay: PfDHODH enzyme inhibitors, primary screen, biochemical, C-terminal His tag, absorbance 600 nm (AID 1175); details: DCIP absorbance 600 nm, higher = more signal, called active from +8 up or from −8 down;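 note: recombinant parasite enzyme with a five histidine tag at its C terminus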
Dihydroorotate dehydrogenase (quinone), mitochondrial (Plasmodium falciparum (isolate 3D7)), sequence (Q08210 whole entry, looked up): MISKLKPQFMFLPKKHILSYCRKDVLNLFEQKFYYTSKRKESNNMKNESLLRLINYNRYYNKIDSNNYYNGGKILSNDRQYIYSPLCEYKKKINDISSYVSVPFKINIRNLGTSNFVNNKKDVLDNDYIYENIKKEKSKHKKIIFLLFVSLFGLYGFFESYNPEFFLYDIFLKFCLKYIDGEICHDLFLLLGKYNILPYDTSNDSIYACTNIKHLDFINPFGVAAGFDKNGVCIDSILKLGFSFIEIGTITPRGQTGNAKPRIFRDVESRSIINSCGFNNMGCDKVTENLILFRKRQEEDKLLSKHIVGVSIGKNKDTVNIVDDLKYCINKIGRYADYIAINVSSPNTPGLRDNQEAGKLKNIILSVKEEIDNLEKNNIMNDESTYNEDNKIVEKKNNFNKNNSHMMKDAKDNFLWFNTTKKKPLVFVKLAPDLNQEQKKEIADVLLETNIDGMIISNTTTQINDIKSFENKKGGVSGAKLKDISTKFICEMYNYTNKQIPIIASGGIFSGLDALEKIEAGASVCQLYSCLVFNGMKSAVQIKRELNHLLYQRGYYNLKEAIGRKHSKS

[5] = P. aeruginosa biofilm formation inhibitors, primary screen, strain PAO1, LB-PBS medium, absorbance 600 nm (AID 1176); details: P. aeruginosa PAO1 growth/biofilm, A600, 12 h; higher = more signal
[6] = S. cerevisiae RM11-1a growth modifiers, primary screen, strain RM11-1a, OD600, basal, 24 h (AID 1177); details: OD600, 24 h, higher = more signal, called active from +8 up or from −8 down;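 note: cultures grown under basal conditions with no added stressor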
[7] = E. coli acrAB mutant growth effects, primary screen, E. coli filamentation inducers, strain DRC39, OD650, 24 h (AID 1178); details: higher = more signal, called active from +8 up or from −8 down;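 note: growth measured as culture turbidity by optical density at 650 nm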
[8] = E. coli acrAB mutant growth effects, primary screen, E. coli filamentation inducers, strain DRC39, OD650, 48 h (AID 1179);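 note: screen aims at cell division blockers that make cells filament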; details: E. coli DRC39 delta-acrAB growth, higher = more signal, called active from +8 up or from −8 down
[9] = RPMI8226 myeloma cell viability, profiling panel, resazurin fluorescence, basal, 24 h, PK04 Diversity Set (AID 1180); details: higher = more signal;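 note: RPMI8826 multiple myeloma cell line at 5000 cells per well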
[10] = target: E3 ubiquitin-protein ligase XIAP (Homo sapiens) (UniProt P98170); assay: XIAP binders, primary screen, biophysical, small-molecule microarray, fluorescence 635 nm (AID 1181); details: small-molecule microarray binding, higher = more signal;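 note: score merges 667 nm emission and signal to noise over triplicate slides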
E3 ubiquitin-protein ligase XIAP (Homo sapiens), sequence (P98170 whole entry, looked up): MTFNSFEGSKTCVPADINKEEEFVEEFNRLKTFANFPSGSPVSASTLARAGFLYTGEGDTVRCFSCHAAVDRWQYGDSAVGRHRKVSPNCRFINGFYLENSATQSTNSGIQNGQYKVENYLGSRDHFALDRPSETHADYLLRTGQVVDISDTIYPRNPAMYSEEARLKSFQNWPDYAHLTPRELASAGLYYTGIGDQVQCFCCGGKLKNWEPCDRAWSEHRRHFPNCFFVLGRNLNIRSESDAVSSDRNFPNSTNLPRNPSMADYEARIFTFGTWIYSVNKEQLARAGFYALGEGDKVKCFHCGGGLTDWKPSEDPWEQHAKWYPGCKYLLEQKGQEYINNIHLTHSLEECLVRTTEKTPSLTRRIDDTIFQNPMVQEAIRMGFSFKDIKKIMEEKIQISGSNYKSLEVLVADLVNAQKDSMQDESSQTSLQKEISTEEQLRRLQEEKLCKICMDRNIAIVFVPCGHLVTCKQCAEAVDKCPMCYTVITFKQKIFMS

[11] = system: XIP peptide (Xip251-270) binding; assay: small-molecule binders of XIP peptide, primary screen, biochemical, small-molecule microarray, fluorescence 635/667 nm, 0.1 µg/mL protein (AID 1182); details: fluorescent protein binding, 635 nm, higher = more signal, called active from +8 up or from −8 down
[12] = system: XIP peptide (Xip251-270); assay: small-molecule binders of XIP peptide, primary screen, biochemical, small-molecule microarray, fluorescence 635/667 nm, 0.5 µg/mL protein (AID 1183); details: small-molecule microarray binding, fluorescence 635 nm; higher = more signal
[13] = Plasmodium falciparum growth inhibition, primary screen, strain 3D7, DAPI fluorescence, 100 nL (AID 1184);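 note: parasites grown inside human red blood cells in medium with human serum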; details: P. falciparum 3D7 growth, 3 d, higher = more signal
[14] = target: Homeobox protein Hox-A13 (Mus musculus) (UniProt Q62424); assay: inhibitors of HoxA13-DNA binding, primary screen, biochemical, fluorescence polarization, labeled oligonucleotide (AID 1185); details: 15 min, higher = more signal, called active from +8 up or from −8 down
Homeobox protein Hox-A13 (Mus musculus), sequence (Q62424 whole entry, looked up): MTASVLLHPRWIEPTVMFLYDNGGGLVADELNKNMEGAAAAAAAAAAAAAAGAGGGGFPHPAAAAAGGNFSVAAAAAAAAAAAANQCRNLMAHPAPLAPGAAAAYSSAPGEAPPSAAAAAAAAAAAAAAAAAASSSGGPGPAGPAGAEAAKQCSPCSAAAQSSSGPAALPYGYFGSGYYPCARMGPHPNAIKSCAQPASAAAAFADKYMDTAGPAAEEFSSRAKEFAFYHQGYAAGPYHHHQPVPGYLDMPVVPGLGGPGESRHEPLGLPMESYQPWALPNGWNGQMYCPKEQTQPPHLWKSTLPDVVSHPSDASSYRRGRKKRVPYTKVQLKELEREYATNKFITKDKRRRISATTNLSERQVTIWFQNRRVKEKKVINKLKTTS

[15] = inhibitors of hydroxyurea-induced Chk1 phosphorylation, primary screen, imaging, HeLa, phospho-Chk1 antibody, percent positive cells (AID 1186); details: hydroxyurea-induced phospho-Chk1 immunofluorescence imaging, higher = more signal
[16] = inhibitors of hydroxyurea-induced Chk1 phosphorylation, primary screen, imaging, HeLa, phospho-Chk1 nuclear intensity (AID 1187); details: hydroxyurea-induced phospho-Chk1 immunofluorescence imaging, higher = more signal

| SMILES | z-score [1] | z-score [2] | z-score [3] | composite z-score [4] | z-score [5] | z-score [6] | z-score [7] | z-score [8] | z-score [9] | composite z-score [10] | composite z-score [11] | composite z-score [12] | z-score [13] | z-score [14] | z-score [15] | z-score [16] |
| --- | --- | --- | --- | --- | --- | --- | --- | --- | --- | --- | --- | --- | --- | --- | --- | --- |
| CCCCCN1CC=CC23O[C@@H]4/C=C\CCCOC(=O)C4[C@H]2C(=O)N(CCCO)[C@@H]3C1=O (some centres not stated) | 1.15 | -1.26 (inactive) | 1.21 (inactive) | -1.37 (inactive) | 0.661 (inactive) | -1.32 (inactive) | 0.581 (inactive) | 0.025 (inactive) | 1.72 | 0.239 | 1.75 (inactive) | 0.772 | -0.332 | -5.09 (inactive) | -0.297 (inactive) | -0.426 (inactive) |
| O=C1C[C@]2(c3ccc([N+](=O)[O-])cc3)C(=O)N(CCN3CCOCC3)c3cc(CO)ccc3[C@H]2N1C1CCCCC1 | -0.592 | -0.0979 (inactive) | -0.399 (inactive) | -7.11 (inactive) | 0.0993 (inactive) | -0.974 (inactive) | 1.06 (inactive) | 1.66 (inactive) | 0.186 | -0.16 | 1.2 (inactive) | 0.314 | 0.476 | -2.02 (inactive) | -0.533 (inactive) | -0.355 (inactive) |
| CC(C)N1C(=O)[C@@]2(Cc3ccccc31)c1ccccc1C(=O)N(C1CCCCC1)[C@H]2c1ccc(CO)cc1 | 2.02 | -0.536 (inactive) | 0.843 (inactive) | -18.9 (active) | -0.255 (inactive) | -0.719 (inactive) | 0.589 (inactive) | 0.443 (inactive) | 0.917 | -0.209 | -0.091 (inactive) | 0.709 | -0.288 | -0.666 (inactive) | -0.0292 (inactive) | 0.029 (inactive) |
| COc1ccc(C(O)C2C=CC3C(=O)N(c4ccccc4)C(=O)C3N2Nc2ccc(C(C)C)cc2)cc1OCc1ccccc1 (configuration not stated) | -0.217 | -1.78 (inactive) | -0.0284 (inactive) | 0.785 (inactive) | 2.33 (inactive) | 0.165 (inactive) | -1.91 (inactive) | -1.38 (inactive) | -0.291 | -0.0535 | 0.658 (inactive) | 0.8 | 0.1 | -0.47 (inactive) | -0.309 (inactive) | -0.472 (inactive) |
| O=C1O[C@H](c2ccccc2)[C@H](c2ccccc2)N2[C@H]1[C@@H](C(=O)N1CCN(c3ncccn3)CC1)[C@]1(C(=O)Nc3ccc(C#CC4=CCCCC4)cc31)[C@H]2c1ccc(O)cc1 | 1.03 | 0.866 (inactive) | 0.0054 (inactive) | -0.457 (inactive) | 0.902 (inactive) | 2.46 (inactive) | 0.105 (inactive) | 0.557 (inactive) | -0.441 | -0.0559 | 0.28 (inactive) | 0.815 | -0.953 | 2.84 (inactive) | -0.329 (inactive) | -0.513 (inactive) |
| CCOC(=O)C[C@H]1[C@H](OC(=O)c2ccc(C(=O)c3ccccc3)cc2)[C@@H](NC(=O)c2ccc(-c3ccccc3)cc2)c2cc(OCCCO)ccc2N1C(=O)c1ccccc1 | -0.587 | -0.0317 (inactive) | -0.27 (inactive) | -0.972 (inactive) | 0.0429 (inactive) | -0.469 (inactive) | -0.486 (inactive) | -0.566 (inactive) | -0.387 | 0.0153 | 0.233 (inactive) | 0.549 | -0.786 | -1.36 (inactive) | 0.428 (inactive) | 0.303 (inactive) |
| COC(=O)[C@@]1(Cc2ccccc2)[C@H]2c3cc(C(=O)N4CCCC4)n(Cc4nc5ccccc5[nH]4)c3C[C@H]2CN1C(=O)c1ccccc1 | -0.415 | 1.22 (inactive) | -1.66 (inactive) | 0.374 (inactive) | 0.687 (inactive) | 0.759 (inactive) | -0.538 (inactive) | -1.1 (inactive) | -1.3 | 0.119 | 1.33 (inactive) | 0.213 | -1.65 | -3.97 (inactive) | -1.01 (inactive) | -0.881 (inactive) |
| CC(=O)n1cc(C(O)C2C=CC3C(=O)N(C)C(=O)C3N2Nc2ccccc2)c2ccccc21 (configuration not stated) | 0.362 | 0.125 (inactive) | -1.2 (inactive) | 0.0365 (inactive) | 1.07 (inactive) | 0.135 (inactive) | -0.321 (inactive) | -0.306 (inactive) | -1.11 | 0.229 | 0.144 (inactive) | 0.383 | 0.413 | -3.76 (inactive) | -0.47 (inactive) | -0.987 (inactive) |
| O=C1OCCC=C[C@H]2OC34C=CCN(CCN5CCOCC5)C(=O)[C@H]3N(CCCCCCO)C(=O)[C@@H]4C12 (some centres not stated) | 0.24 | 0.039 (inactive) | -0.0328 (inactive) | 0.369 (inactive) | -0.373 (inactive) | 0.626 (inactive) | 1.14 (inactive) | 1.43 (inactive) | 0.22 | 0.464 | 0.995 (inactive) | 0.091 | -0.0217 | -5.15 (inactive) | -0.334 (inactive) | -0.109 (inactive) |
| O=C1[C@H]2C=C(Br)[C@H](C[C@@H]2c2ccccc2)[C@@]12CO2 | -0.25 | -7.98 (inactive) | -0.727 (inactive) | 0.402 (inactive) | -0.14 (inactive) | -0.13 (inactive) | -1.29 (inactive) | -1.58 (inactive) | -0.579 | -0.228 | 0.122 (inactive) | 0.31 | -0.391 | -1.29 (inactive) | -0.155 (inactive) | -0.0519 (inactive) |
| CCCC[C@@H]1C[C@H]1[C@@H](NC(=O)c1ccco1)c1ccc(Cl)cc1 | -0.653 | 1.44 (inactive) | 0.134 (inactive) | -0.284 (inactive) | 0.343 (inactive) | 0.657 (inactive) | -0.181 (inactive) | 0.16 (inactive) | -0.0142 | -0.124 | 0.593 (inactive) | -0.111 | -0.727 | -3.18 (inactive) | -0.522 (inactive) | -0.995 (inactive) |
| CC1CC/C=C\[C@H]2OC34C=CCN(Cn5nnc6ccccc65)C(=O)[C@H]3N(C(CO)C(C)C)C(=O)[C@@H]4C2C(=O)O1 (some centres not stated) | 0.913 | 0.673 (inactive) | -1.29 (inactive) | -0.64 (inactive) | 0.357 (inactive) | -0.271 (inactive) | 0.465 (inactive) | 0.275 (inactive) | 0.0555 | 0.646 | 0.575 (inactive) | 0.212 | -0.918 | -5.58 (inactive) | 0.822 (inactive) | 0.71 (inactive) |
| COC(=O)[C@@]1(Cc2ccc(OC)cc2)[C@H]2c3cc(C(=O)N(C)C)n(CCN4CNCC4=O)c3C[C@H]2CN1C(=O)c1ccccc1 | 0.642 | 0.124 (inactive) | 0.622 (inactive) | -0.72 (inactive) | 0.371 (inactive) | -0.188 (inactive) | 0.479 (inactive) | -0.318 (inactive) | 0.777 | 0.597 | 0.384 (inactive) | -0.144 | -1.23 | -4.73 (inactive) | -0.648 (inactive) | -0.397 (inactive) |
| C=CCC(OC(C)=O)[C@@H]1[C@@H](N(Cc2ccc(-c3cccc(C(F)(F)F)c3)o2)C(=O)Cc2ccc(F)cc2)c2cc(OCCCO)ccc2N1C(=O)Cc1ccc(OC)cc1 (some centres not stated) | 1.2 | -0.546 (inactive) | 1.51 (inactive) | -1.26 (inactive) | 0.0186 (inactive) | -0.905 (inactive) | 0.559 (inactive) | 0.671 (inactive) | 1.06 | 0.0181 | 0.664 (inactive) | -0.0147 | -1.61 | -1.69 (inactive) | 0.0521 (inactive) | 0.633 (inactive) |
| CC(=O)N1Cc2ccccc2C[C@@]2(COC(c3ccc(OCCCO)cc3)=N2)C1=O | 1.17 | -0.797 (inactive) | -0.15 (inactive) | -0.469 (inactive) | 2.26 (inactive) | -0.723 (inactive) | 1.73 (inactive) | 2.3 (inactive) | 0.266 | 1.2 | 1.44 (inactive) | 0.81 | -2.28 | -3.13 (inactive) | -1.01 (inactive) | -1.12 (inactive) |
| CC(CO)N1C(=O)[C@@H]2C3C(=O)OCCC/C=C\[C@H]3OC23C=CCN(c2ccc4ccccc4c2)C(=O)[C@@H]13 (some centres not stated) | -0.757 | -0.55 (inactive) | -0.208 (inactive) | 0.575 (inactive) | -0.456 (inactive) | 0.179 (inactive) | 0.162 (inactive) | 0.703 (inactive) | -0.0216 | -0.0989 | 0.372 (inactive) | 0.0016 | 0.252 | -3.77 (inactive) | -0.663 (inactive) | -0.182 (inactive) |
| CN1C(=O)C2C=CC(C(O)c3ccc(I)cc3)N(N3CCCCC3)C2C1=O (configuration not stated) | -1.17 | -3.86 (inactive) | -2.13 (inactive) | 0.0552 (inactive) | 0.338 (inactive) | -0.0818 (inactive) | -0.709 (inactive) | -1.11 (inactive) | -1.26 | 0.33 | 0.405 (inactive) | 0.771 | -0.378 | -4.82 (inactive) | 0.151 (inactive) | -0.062 (inactive) |
